Assay outcomes as filed in PubChem BioAssay.
Shown are actives, neighbours in structure and some others; about 2.2% of the full set was active somewhere.
PolyA inh – polyadenylation inhibitors in yeast reporter cells, primary screen, luminescence, S. cerevisiae. S. cerevisiae SKY197-pL101 polyadenylation reporter, beta-gal luminescence; efflux-impaired pdr1/pdr3 knockout yeast; score 100 = 6 SD above DMSO. activity score, % at 12 µM. 300,000 tested, 0.02% active. AID 1875, 2009;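 active means lowest replicate activity score at least 50, where 100 means six control SD above control mean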;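 further: yeast exposed to compound for 9 h at 30 °C; higher score means more reporter readthrough which indicates perturbed polyadenylation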
ZTA counter – ZTA (EBV) inhibition in EBNA-1 counter-screen; P03206; ZTA-DNA binding, fluorescence polarization; inhibition, % at 11 µM; 320,000 tested, 0.15% active; AID 2234; in the data active means inhibition above about 33%
Target sequence (P03206 whole entry, looked up): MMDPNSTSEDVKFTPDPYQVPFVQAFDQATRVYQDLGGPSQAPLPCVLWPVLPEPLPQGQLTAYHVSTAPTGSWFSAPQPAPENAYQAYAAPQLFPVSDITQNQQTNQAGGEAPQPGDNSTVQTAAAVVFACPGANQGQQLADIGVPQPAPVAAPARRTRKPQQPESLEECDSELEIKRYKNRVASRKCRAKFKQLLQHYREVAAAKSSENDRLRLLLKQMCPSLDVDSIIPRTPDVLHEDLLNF
EBNA-1 inhibitor – EBNA-1 DNA-binding inhibitors, primary screen, biochemical, fluorescence polarization; inhibition, % at 14.8 µM; 300,000 tested, 0.34% active; AID 1950, 2009; in the data active means inhibition above about 28%
dFosB act-1 – activators of delta FosB homodimer, primary screen, biochemical, fluorescence polarization, TAMRA-CDK5 oligo, single point | purified delta FosB; percent of positive-control signal above neutral wells | activation, % at 25 µM | 340,000 tested, 0.99% active | AID 493131, 2011;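 active means mean activation above about 17%, with every replicate also reaching it, limit read from the data, passing the limit was not always enough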
NALP1 inh – NALP1 inflammasome inhibitors in reconstituted yeast, colorimetric, S. cerevisiae, triplicate retest; 280,000 tested, 0.61% active; inhibition, % at 10 µM; S. cerevisiae NALP1/ASC/caspase-1 growth, X-gal OD620, 72 h; in the data active means inhibition mostly above about 24%, no sharp cut-off; inactive means mostly below about 32%
NLRP3 yeast inh – NALP3 inflammasome inhibitors in reconstituted yeast, primary screen, luminescence, uHTS; inhibition, % at 10 µM; AID 2825, 2010; Yeast reconstituted NLRP3/ASC/caspase-1, beta-gal luminescence, 24 h; 330,000 tested, 0.39% active;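 active means inhibition of 50% or more; inactive means inhibition below 50%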;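 further: plate controls were induced DMSO wells for no effect and uninduced yeast grown without galactose for full effect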
dFosB act-2 – activators of mouse delta FosB DNA binding, confirmation, biochemical, fluorescence polarization, TAMRA-CDK5 oligo, cherry-picked samples; 2,400 tested, under 10 active; purified delta FosB; normalised: neutral wells 0, positive control 100; activation, % at 24.9 µM; AID 588690, 2011; shares compounds with dFosB act-1;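 active means highest replicate activation at or above 34% and every replicate reaching that threshold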;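 further: higher polarization means more probe DNA bound by delta FosB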
* hit, by the source's call; . = no result given.

SMILES | PolyA inh | ZTA counter | EBNA-1 inhibitor | dFosB act-1 | NALP1 inh | NLRP3 yeast inh | dFosB act-2
Cc1cc(C)c2c(-n3cccc3)c(C(=O)NNS(=O)(=O)c3ccccc3)sc2n1 | 5 | 2 | 2 | -11 | 9 | 5 | .
O=C(Cn1cnc2ccccc2c1=O)Nc1ccc(S(=O)(=O)N2CCCC2)cc1 | 7 | -3 | 11 | -16 | 4 | 5 | .
Cc1cc2c(cc1C)C(c1cc(Br)ccc1F)CC(=O)N2 (configuration not stated) | -30 | -10 | 0 | 22* | 24 | 14 | 2
COc1ccccc1Oc1ccc2c(c1)C(=O)N(CC(=O)O)C2=O | 1 | -7 | -4 | -1 | 15 | -5 | .
Cc1cc(C)n(-c2ccc(C(=O)OCn3nnc4ccccc4c3=O)cc2)n1 | -4 | 4 | 6 | -18 | -2 | 18 | .
CN(C)CCN(C(=O)c1ccc(C(=O)c2ccccc2)cc1)c1nc2cc3c(cc2s1)OCCO3 | -1 | 6 | -3 | 24* | 24 | 10 | -8
COc1ccc(CCN2CC(C(=O)OCc3ccccc3Cl)CC2=O)cc1OC (configuration not stated) | . | . | . | -3 | . | . | .
O=C(NC12CC3CC(CC(C3)C1)C2)c1c(Cl)cccc1Cl | -1 | -10 | 0 | 2 | 15 | 19 | .
COc1ccc(C(=O)NCCC2=CCCCC2)cc1OC1CCN(C(C)C)CC1 | -6 | -8 | 0 | -9 | 12 | -3 | .
CCOC(=O)c1c(NC(=O)CN2C(=O)NC3(CCCC3)C2=O)sc(C)c1CC | -1 | -3 | -7 | -4 | . | 17 | .
Cn1nc(C(=O)Nc2ccc(Br)cc2)cc1C(=O)Nc1ccc(Br)cc1 | 16 | -8 | -1 | 40* | 26 | 10 | 5
COc1ccc(-c2noc(CCCC(=O)NCC3CCCO3)n2)cc1 (configuration not stated) | -2 | 4 | -7 | -1 | -19 | 5 | .
COc1ccccc1-c1cc(C(F)(F)F)nc(S(C)(=O)=O)n1 | -52 | 20 | 3 | 4 | -2 | -20 | .
Cc1cc(C)c(/C=N/NC(=O)c2nnn(-c3nonc3N)c2CN2CCC(C)CC2)c(C)c1 | 13 | -7 | -13 | -24 | -7 | -4 | .
NC(N)=NC(=O)c1nc(Cl)c(N2CCCCCC2)nc1N | . | -7 | 3 | 26* | . | 24 | 5
COc1cc(OC)cc(-n2nnnc2SCC(=O)Nc2ccc(C(C)=O)cc2)c1 | -2 | -1 | 3 | 37* | 7 | 0 | -7
Cc1ccc(-c2cc(C(=O)N/N=C/c3ccc(Cl)cc3)n[nH]2)o1 | -17 | -17 | 0 | 27* | 24 | 17 | 1
COc1ccc(C(=O)Nc2cccc(-c3cc4ccccc4oc3=O)c2)cc1[N+](=O)[O-] | . | -1 | 1 | 52* | 9 | . | 5
CO/N=C/CC(=O)c1ccc([N+](=O)[O-])c(CS(=O)(=O)c2ccc(Cl)cc2)c1 | -3 | -3 | 6 | -14 | 22 | 22 | .
Cc1cc(C)c(NC(=O)CSCc2nc3sc(C)c(C)c3c(=O)[nH]2)c(Cl)c1 | . | 0 | . | 32* | . | 10 | 1
CN(Cc1cccc(F)c1)C(=O)c1ccc2c(=O)n3c(nc2c1)CCC3 | -5 | 15 | 5 | 0 | -2 | -8 | .
COCc1c(C(=O)N/N=C(/C)c2ccc(OCc3ccccc3)cc2)nnn1-c1nonc1N | -19 | 19 | 2 | 5 | 17 | 21 | .
O=C(NNC1=Nc2ccccc2SC1)c1ccc(Cl)cc1 | 7 | -1 | -8 | 24* | . | 12 | -10
COc1ccc(CCNCC(O)Cn2c3ccccc3c3ccccc32)cc1OC (configuration not stated) | 17 | -7 | 3 | 21* | 9 | 20 | 1
COc1ccc(/C=N/NC(=O)c2ccncc2)cc1CN1CCOCC1 | 9 | 8 | 4 | -4 | . | 18 | .
Cc1cc(C)c2nc3nc(C)c(C)cc3c(N)c2c1 | 4 | . | . | 26* | 13 | 22 | 2
COc1ccc(N2CCN(CCC(=O)c3ccc4ccccc4c3)CC2)cc1 | -15 | -7 | -3 | -9 | 17 | 9 | .
